Results reported in PubChem BioAssay AID489008 (National Center for Advancing Translational Sciences (NCATS), 2010).
Results filed as inconclusive are left out. Active and inactive are the calls of the source. Calls come from the whole dose curve; as a rule, active = well fitted inhibition curve with a large enough effect; inconclusive = small, poorly fitted or top-dose-only effect; inactive = flat fitted curve, though single readings scatter.

Target: Ferritin light chain (Equus caballus) (UniProt P02791)
Sequence (P02791 2-175 limits assumed): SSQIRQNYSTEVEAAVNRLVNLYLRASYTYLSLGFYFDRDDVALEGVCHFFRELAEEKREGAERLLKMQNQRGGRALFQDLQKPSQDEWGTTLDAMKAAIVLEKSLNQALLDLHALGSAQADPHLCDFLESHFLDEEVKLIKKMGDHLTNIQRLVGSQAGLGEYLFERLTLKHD
Test: Confirmation Assay for Identification of Novel General Anesthetics; note: nearly all actives have a fitted effect of over 40% in size
Settings: apoferritin 1-aminoanthracene fluorescence displacement
Outline: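 Competitive displacement of profluorescent 1-aminoanthracene from 10 uM horse-spleen apoferritin in 50% saturated 1-AMA/PBS; 10 min RT, fluorescence Ex 380/Em 535. Normalized to free 1-AMA and complex; four-parameter Hill fit.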
Potency is the fitted concentration of half-maximal effect.

Potency, active:
CN(C)c1ccc(C(=S)N2CCCCCC2)cc1 25.1 µM
Oc1ccc(NCc2ccc(OCc3ccccc3Cl)cc2)cc1 17.8 µM
O=C(CSc1ccccc1)N1CCc2ccccc21 20 µM
Cc1ccccc1NCc1ccccc1O 15.8 µM
CCNc1nc(C23CC4CC(CC(C4)C2)C3)cs1 7.94 µM
O=C(NC1CCCCCC1)C(=S)NCc1ccccc1 11.2 µM
Cc1ccc(NC(=O)C2COc3ccccc3O2)cc1C (centres undefined) 17.8 µM
CCN(CC)CC(=O)Nc1c(C)cc(C(C)(C)C)cc1C 12.6 µM
COc1cc(CNCCO)ccc1OCCc1ccccc1 15.8 µM
CC(=O)Nc1ccc(NCc2ccc(C)s2)cc1 17.8 µM
Cc1cc(C)n(Cc2ccccc2Cl)n1 12.6 µM
CC1CCN(c2nc(-c3ccncc3)nc3ccccc23)CC1 39.8 µM
Fc1cnc(Cl)nc1NC1CCCCC1 12.6 µM
CC1CCCN(C(=O)Nc2ccc(Br)cc2Cl)C1 (centres undefined) 28.2 µM
COc1ccc(CNC(=O)CN2N=C(c3ccc(Cl)cc3)CCC2=O)cc1 20.7 µM
COc1cccc(NC(=O)Nc2nc(SC(C)(C)C)ns2)c1 10 µM
Oc1cccc(Oc2ncc(C(F)(F)F)cc2Cl)c1 7.94 µM
O=C1c2ccsc2SCCN1Cc1ccccc1Cl 14.1 µM
O=C(CN1CCCC1)Nc1ccc(OCc2ccccc2)cc1 15.8 µM
CC1CCCCN1S(=O)(=O)Cc1ccccc1Cl (centres undefined) 14.1 µM
O=C(NC1CCCCCC1)c1nnc(Cc2ccc(Cl)cc2)o1 15.8 µM
CC(C)CCNC(=O)CN1N=C(c2ccc(Cl)cc2)CCC1=O 5.19 µM
COc1ccccc1-c1cn(C(C)(C)C)nc1C 14.1 µM
COc1ccccc1CC(=O)N1CCCc2ccccc21 31.6 µM
O=C(COc1ccc(F)c(Cl)c1)N1CCCCCCC1 35.5 µM
Cc1cc(C(=O)OCC(=O)N2C(C)CCCC2C)c(C)o1 (centres undefined) 14.1 µM
CCN(CC)c1cccc(OC2=NS(=O)(=O)c3ccccc32)c1 17.8 µM
O=C(Oc1cccc(O)c1)C1CCCCC1 11.2 µM
O=C(COC(=O)C(O)c1ccccc1)NC12CC3CC(CC(C3)C1)C2 (centres undefined) 12.6 µM
Cc1ccc(NC(C)c2cc(Cl)ccc2O)cc1 (centres undefined) 17.8 µM
COc1ccc(C2=Nn3c(nnc3-c3ccc(OC)cc3)SC2)cc1 22.4 µM
Cc1ccc(CC(=O)OCC(=O)NC2CCCC(C)C2C)cc1C (centres undefined) 28.2 µM
Cc1cnc(C(=O)OCC(=O)NC23CC4CC(CC(C4)C2)C3)cn1 14.1 µM
Nc1nc(Cl)cc(NCCc2ccc(O)cc2)n1 14.1 µM
Cc1cc(C)cc(C(=O)N2CCCCCC2)c1 20 µM
O=C(Cn1nc(-c2ccc(Cl)cc2)ccc1=O)NCC1CCCO1 (centres undefined) 14.1 µM
NCCOc1ccc(C23CC4CC(CC(C4)C2)C3)cc1 11.2 µM
O=C(CN1N=C(c2ccccc2)CCC1=O)NCc1cccs1 17.8 µM
COCCCNC(=O)Cn1nc(-c2ccc(C)cc2)ccc1=O 14.1 µM
